# Shown are actives, neighbours in structure and some others; about 4.2% of the full set was active somewhere.
# tim23-1 inh: tim23-1 yeast growth inhibition; S. cerevisiae tim23-1 growth, BacTiter-Glo luminescence, 24 h; actives 1.3% (n = 330,000); inhibition, % at 20 µM;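 active = growth inhibition of the mutant yeast at or above 50%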;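 also: temperature-sensitive mutant grown at 25 °C; plate controls were DMSO-treated mutant yeast for no effect and medium wells lacking yeast for full effect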
# NALP1 yeast inh: blocks the NALP1 inflammasome reconstituted in yeast; S. cerevisiae NALP1/ASC/caspase-1 growth, X-gal OD620, 72 h; inhibition, % at 10 µM; actives 0.61% (n = 280,000); in the data active = inhibition mostly above about 24%, no sharp cut-off; inactive = mostly below about 32%
# V-ATPase pHluor: yeast V-ATPase proton transport regulation by pHLuorin; response, % at 10 µM; actives 0.37% (n = 350,000); S. cerevisiae, pHLuorin cytosolic pH fluorescence; AID 504577; in the data active = response mostly above about 7.3%, no sharp cut-off; inactive = mostly below about 5.4%; also: actives read high
# NALP3 yeast inh: NALP3 inhibition in yeast. inhibition, % at 10 µM. Yeast reconstituted NLRP3/ASC/caspase-1, beta-gal luminescence, 24 h. actives 0.39% (n = 330,000);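 active = inhibition of 50% or more; inactive = inhibition below 50%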;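 also: plate controls were induced DMSO wells for no effect and uninduced yeast grown without galactose for full effect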
# TIM10 inh: TIM10 yeast growth inhibition; inhibition, % at 10 µM; S. cerevisiae TIM10 strain growth, BacTiter-Glo luminescence, 24 h; actives 1.4% (n = 330,000);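 active = inhibition of 40% or more at the single tested concentration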;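 also: wild-type TIM10 isogenic control strain grown at permissive 25 °C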
# tim10-1 inh: tim10-1 yeast growth inhibition; S. cerevisiae tim10-1 ts strain growth, BacTiter-Glo, 24 h; inhibition, % at 20 µM; actives 2.2% (n = 330,000); AID 463190;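 active = inhibition of at least 40%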;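 also: mutant grown at 25 °C; 0% = DMSO wells with yeast and 100% = wells holding no yeast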
# tim10-1 conf: confirmation of tim10-1 mutant yeast growth inhibitors. shares compounds with tim10-1 inh. actives 56% (n = 7,400). S. cerevisiae tim10-1 ts strain growth, BacTiter-Glo, 24 h. inhibition, % at 20 µM;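 active = inhibition of yeast growth at or above a set limit in either of two repeat tests at 20 µM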;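 also: tim10-1 mutant grown at permissive 25 °C to find synthetic lethal compounds; 0% = DMSO yeast wells and 100% = medium wells without yeast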
# TIM10 conf: TIM10 yeast growth inhibition, confirmed; AID 463215; shares compounds with TIM10 inh; actives 63% (n = 4,600); S. cerevisiae tim10 strain growth, BacTiter-Glo luminescence, 24 h; inhibition, % at 10 µM;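 active = inhibition of yeast growth at or above a set limit in either of two replicates at 10 µM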;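 also: this counterscreen used the strain with wild-type TIM10; 0% = yeast with DMSO and 100% = medium wells lacking yeast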
# Starred values were filed as active, the others as inactive; / = no result shown.
SMILES,tim23-1 inh,NALP1 yeast inh,V-ATPase pHluor,NALP3 yeast inh,TIM10 inh,tim10-1 inh,tim10-1 conf,TIM10 conf
O=C(COc1ccccc1)NC(=S)N1CCc2ccccc21,43,20,2,20,41*,43*,18,-23
COCC1CCCN(C(=O)c2cc(COc3ccc4ncccc4c3)on2)C1 (centres undefined),16,8,2,22,8,13,/,/
Cc1cccc(C(=O)N2CCNC(=O)C2CC(=O)Nc2cccc(Cl)c2)c1 (centres undefined),-3,0,4,9,-5,-5,/,/
Cc1oc(=O)c(NC(=O)c2cccc(Cl)c2)cc1C(=O)c1ccccc1,48,5,6,20,51*,62*,62*,43*
COCc1c(C(=O)NC(C)c2ccc(S(N)(=O)=O)cc2)oc2ccccc12 (centres undefined),-2,8,-1,17,-18,1,/,/
CNC(=S)NCc1ccc2[nH]c(C)cc2c1,0,9,-1,-4,-9,-11,/,/
CCC(=O)N1CCc2cc(S(=O)(=O)N3CCN(c4ccccn4)CC3)ccc21,23,-41,4,6,44*,43*,37*,2
C/C(=N\N=c1/sc2ccccc2n1C)c1ccccn1,37,25,2,12,43*,43*,35*,-13
CCC(=O)OCCNc1cc(Sc2nc3ccccc3s2)c2nonc2c1[N+](=O)[O-],28,6,-3,32,77*,93*,91*,94*
COc1ccc(S(=O)(=O)NC(C(=O)OCC(=O)Nc2ccc(N3CCOCC3)cc2)C(C)C)cc1 (centres undefined),/,/,1,/,/,/,/,/
O=C(c1ccc([N+](=O)[O-])s1)N1CCCc2ccccc21,-17,18,3,6,40*,54*,49*,51*
O=C(COC(=O)CCCOc1ccccc1)NNC(=O)c1ccc([N+](=O)[O-])cc1,4,15,-3,9,4,-2,/,/
CCCCSc1cc(C)nc(N)n1,3,-7,-4,-2,0,0,/,/
O=[N+]([O-])c1nn(-c2ccc3c(c2)OCCO3)n(O)c1=NC1CCCC1,40,15,-3,2,58*,55*,47*,41*
COc1cccc(-c2nn3c(-c4ccco4)nnc3s2)c1,50,16,-2,16,47*,52*,55*,19
CN(C)CCSc1nnc(-c2ccccc2)o1,8,/,7,16,-7,11,/,/
Oc1c(Cl)cc(Cl)c2cccnc12,/,16,-3,/,/,/,/,/
CCNC(=O)C(=O)Nc1cc2c3c(c1)CCC(=O)N3CCC2,-4,33,1,11,10,13,/,/
N/C(Cc1ccc(Cl)cc1Cl)=N\OC(=O)c1ccccc1,20,29,-2,22,86*,65*,24,84*
Nc1cc2[nH]c(=O)c3ccccc3c2cc1[N+](=O)[O-],/,/,0,/,/,/,/,/
N/C(=N\OC(=O)c1ccc2c(c1)OCO2)c1cccc([N+](=O)[O-])c1,23,1,-2,8,44*,48*,33*,26
CCN(CC)S(=O)(=O)c1ccc(N2CCc3ccccc3C2)nc1,39,22,-1,16,50*,43*,32*,41*
CCOc1ccc(Cl)cc1S(=O)(=O)n1nnc2ccccc21,47,15,3,8,51*,46*,42*,-9
Cc1cc(N2CCC(C)CC2)nc(SCC(=O)c2ccccc2)n1,34,-4,1,29,41*,53*,34*,-37
C/C(=N\NC(=S)NCc1ccccc1)c1ccc(Br)cc1,13,2,2,4,40,49*,24,32*
SMILES,tim23-1 inh,NALP1 yeast inh,V-ATPase pHluor,NALP3 yeast inh,TIM10 inh,tim10-1 inh,tim10-1 conf,TIM10 conf
CC1CN(S(=O)(=O)c2ccc(C(=O)N3CCc4ccccc43)cc2)CC(C)O1 (centres undefined),8,/,-1,6,3,4,/,/
O=C(Nc1ccc(F)cc1)c1cccc2c1C(=O)N(Cc1ccccn1)C2,35,31,-2,14,44*,68*,65*,-32
CCC1CCCCN1S(=O)(=O)c1ccc2c(c1)CCN2C(=O)C1CCC1 (centres undefined),6,3,7,-8,56*,55*,45*,50*
CCc1cccc2sc(N3CCN(C(=O)c4ccc([N+](=O)[O-])o4)CC3)nc12,8,/,0,47,58*,79*,74*,89*
Cc1oc(-c2cc(F)cc(F)c2)nc1CN1CCN(C(=O)c2ccco2)CC1,5,9,-2,4,9,11,/,/
O/N=C\c1cnc(N2CCN(c3ccccc3)CC2)s1,43,6,6,5,22,13,/,/
CCCCOC(=O)/C(=C\c1ccc([N+](=O)[O-])o1)NC(=O)c1ccccc1,25,42,0,4,45*,40*,40*,18
COc1ccc(C2=CN(Cc3ccccc3)CCC2=O)cc1,38,/,-6,13,11,12,/,/
Cc1nnc(NC(=O)CSc2nnc3ncccn23)s1,1,27,-1,-3,-3,4,/,/
O=c1c(-c2ccco2)[n+]([O-])c2ccccc2n1OCc1c(F)cccc1F,10,-12,-7,19,19,21,/,/
COc1ccc(C/C(N)=N/OC(=O)Cc2ccccc2)cc1OC,16,2,-2,3,-2,16,/,/
CCC(=O)N1c2ccc(S(=O)(=O)N3CCCC3)cc2CC1C (centres undefined),9,-1,-3,12,-4,14,/,/
COc1ccc2c(C)cc(SCC(=O)NC3CCCC3)nc2c1,28,/,0,48,12,6,/,/
Cc1ccc(SCCC(=O)N/N=C/c2ccccc2O)cc1,11,14,-1,1,48*,43*,14,44*
Cc1c(Cl)cnc(NC(=O)COC(=O)c2ccc([N+](=O)[O-])s2)c1Cl,-19,27,15,14,66*,49*,27,82*
N#C/C(=C/c1ccc2c(c1)OCO2)C(=O)NCCc1c[nH]c2ccccc12,47,25,0,24,63*,63*,58*,56*
O=C(Nc1ccccc1F)c1ccc([N+](=O)[O-])s1,-51,0,1,9,56*,45*,59*,64*
CCn1c2c(c3cc(Br)ccc31)CCC/C2=N\O,29,22,8,18,54*,66*,39*,34*
Fc1cccc(CSc2ccc3nnc(-c4ccccn4)n3n2)c1,-8,-15,-5,-10,-15,30,/,/
